Test results from PMC7819943, “Rice protein-binding microarrays: a tool to detect cis-acting elements near promoter regions in rice”.
Over roughly 39,000 sequences, “fluorescence intensity (a.u.)” has its median near 4,300; the highest 2% begin near 39,000. Only a selection was taken, and the highest values are over-represented in it overall.

The sequences below were run against T1, OsSMF1 (Oryza sativa, UniProt Q6ZLB0 1-436) (assay: protein-binding microarray (RPBM); PBS, 2% BSA, 51.3 ng/ul salmon testes DNA, 50 uM zinc acetate, 200 nM TF, 25 C, 1 h; high values mean tight binding). Conditions: protein: recombinant; tags: N-terminal polyhistidine and DsRed monomer fusion (pET32a); chain copies: 2; label: CyDye5-dUTP incorporated in the synthesized complementary strand; 3' TTTTT single-stranded linker to array surface; dsDNA, one strand shown.
T1 sequence: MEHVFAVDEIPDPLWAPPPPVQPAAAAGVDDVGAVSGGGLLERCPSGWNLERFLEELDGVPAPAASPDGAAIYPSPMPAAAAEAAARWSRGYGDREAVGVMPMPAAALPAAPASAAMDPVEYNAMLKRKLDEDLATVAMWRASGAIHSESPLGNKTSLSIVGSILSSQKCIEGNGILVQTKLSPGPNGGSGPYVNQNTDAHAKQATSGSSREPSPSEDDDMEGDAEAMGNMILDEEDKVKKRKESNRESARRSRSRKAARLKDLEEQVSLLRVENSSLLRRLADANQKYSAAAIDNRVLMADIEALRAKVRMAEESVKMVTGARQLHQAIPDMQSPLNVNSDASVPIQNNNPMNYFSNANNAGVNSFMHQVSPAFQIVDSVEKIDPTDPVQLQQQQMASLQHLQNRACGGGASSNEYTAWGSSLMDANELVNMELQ
Method in brief: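 Transcription factors were made in E. coli BL21-CodonPlus as N-terminal fusions to a polyhistidine tag and DsRed, then purified on Ni–NTA. After primer extension with Cy5-dUTP and blocking with 2% BSA, a custom Agilent array was exposed for 1 h at 25 °C to 200 nM protein in PBS, 2% BSA, salmon testes DNA and 50 µM zinc acetate. Washed arrays were scanned on an Axon 4000B, and the binding signal is per-feature fluorescence intensity in arbitrary units.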

Row | Sequence | binding signal
1 | AAATAGTCACACATAAAATACTATTCATATTTTATCATCTCGGAGTCACCTAGTGCAG | 13500 fluorescence intensity (a.u.)
2 | GTTGGAACAATTAATGTGCTGCAGGCAATAACAATCCAGTCGGAGTCACCTAGTGCAG | 48700 fluorescence intensity (a.u.)
3 | CGCCCAGGACGTCATGCCGGAGCTGGCCATGGTCACCGCGCGGAGTCACCTAGTGCAG | 4070 fluorescence intensity (a.u.)
4 | CGCGCCGTCGTCCAGCCACCGTCACGCCGCGCGGGGCGCCCGGAGTCACCTAGTGCAG | 3830 fluorescence intensity (a.u.)
5 | AAATAAATAGGGAATTTAACCTTGCCACGTCACCGATCCGCGGAGTCACCTAGTGCAG | 48100 fluorescence intensity (a.u.)
6 | AACCAACCAACCACGTCGATCGCTCGCAGTCGCCGCCGCGCGGAGTCACCTAGTGCAG | 3840 fluorescence intensity (a.u.)
7 | TTCATCCTATCACATCAAATATTTGGATACATACATGGAGCGGAGTCACCTAGTGCAG | 45500 fluorescence intensity (a.u.)
8 | GCGGTTTATGTACACGTCAGCATTTTGCTTCCTTCCTTCCCGGAGTCACCTAGTGCAG | 47800 fluorescence intensity (a.u.)
9 | TTTGAGCGCCGCTCGACTATGTCATGAAGCAACGTGGCACCGGAGTCACCTAGTGCAG | 7750 fluorescence intensity (a.u.)
10 | TCCACCCCACGTCCTCCTCCTCCCCAGCAGTCCCACCCGCCGGAGTCACCTAGTGCAG | 3570 fluorescence intensity (a.u.)
11 | CGTCCGTGCGAATGATTGCATCTGCGCGAGCGACGCCGTTCGGAGTCACCTAGTGCAG | 3430 fluorescence intensity (a.u.)
12 | TCCCGCATGTGTTGTGTGATGTGTCTCGTCTCCGCCACCACGGAGTCACCTAGTGCAG | 7960 fluorescence intensity (a.u.)
13 | ATCGAATTGTCACGTAAGCGCCACGTCAATGCTACGTCAGCGGAGTCACCTAGTGCAG | 26100 fluorescence intensity (a.u.)
14 | GCAACCGCGACGACCGATCCACGTGGCACCACCTCATTGGCGGAGTCACCTAGTGCAG | 29400 fluorescence intensity (a.u.)
15 | CGGCCTATAAGTACTCCATCCCGCCGGCCGGCCGGTGACTCGGAGTCACCTAGTGCAG | 3370 fluorescence intensity (a.u.)
16 | TGATGGCCGGTGATCAGTGGCATGTGCATGTTATATTATTCGGAGTCACCTAGTGCAG | 3260 fluorescence intensity (a.u.)
17 | TGAGAGGTCTACATCATTACATGTCAAGACAAGACTACCACGGAGTCACCTAGTGCAG | 4540 fluorescence intensity (a.u.)
18 | TCTGTTAGTGTCATACTGTCATCGACATATAATATTCCCTCGGAGTCACCTAGTGCAG | 42500 fluorescence intensity (a.u.)
19 | GGGGTGCTTCACAAATCCCCTTGCGTACATGAGGTGTTTTCGGAGTCACCTAGTGCAG | 3320 fluorescence intensity (a.u.)
20 | ATTTATATTTTAAAATATACTTTTATATGACACTAATTTTCGGAGTCACCTAGTGCAG | 3170 fluorescence intensity (a.u.)
21 | AAACCCAATCCAGTTAGGAATAGAACATTAGATATCCAACCGGAGTCACCTAGTGCAG | 3940 fluorescence intensity (a.u.)

Row | Sequence | binding signal
22 | CGCCGCCTCCGCCTCCGCCTCCGCTGCTCGCCGACCGGAGCGGAGTCACCTAGTGCAG | 4680 fluorescence intensity (a.u.)
23 | TTAACTCGGTCTTCATCCTGTGTGACGCCTACGATACAACCGGAGTCACCTAGTGCAG | 4380 fluorescence intensity (a.u.)
24 | CTGCGCCATCCACGCCAAGCGCGTCACCATCATGCCCAAGCGGAGTCACCTAGTGCAG | 6140 fluorescence intensity (a.u.)
25 | AATATAATGGCCGCTCGCTGATGGGTGCGTCATGCACCCTCGGAGTCACCTAGTGCAG | 4060 fluorescence intensity (a.u.)
26 | TTGTATAACTATGTGTATATGTGTATGGTTATTAAGCAAACGGAGTCACCTAGTGCAG | 10500 fluorescence intensity (a.u.)
27 | CACTTTTATGACATTTTCAACCATACTATTTTCCTTAAAGCGGAGTCACCTAGTGCAG | 39800 fluorescence intensity (a.u.)
28 | CGGCACCACCAGTTGTCCGGCATGCGATGTGGTACCGAGACGGAGTCACCTAGTGCAG | 49300 fluorescence intensity (a.u.)
29 | AACAATAACAAGATTAAAATAAACTTCACACGTTGTAATGCGGAGTCACCTAGTGCAG | 3160 fluorescence intensity (a.u.)
30 | AATTGCTATGGTTACACCCGGCCGAAGCAAAGTCACCACTCGGAGTCACCTAGTGCAG | 3520 fluorescence intensity (a.u.)
31 | AAACGAATCTAGGAATATATGTGACACATCATAGTACTACCGGAGTCACCTAGTGCAG | 4370 fluorescence intensity (a.u.)
32 | TAAAAGCCAAGCACCATCTCGAAGTCTTCTTCCTCCTCCACGGAGTCACCTAGTGCAG | 12500 fluorescence intensity (a.u.)
33 | AAAATTGTTCAAAGGATGGCGTAACTTTGGCGTGGAATTACGGAGTCACCTAGTGCAG | 3180 fluorescence intensity (a.u.)
34 | ATGTTTCTGCGGCCCGTCATCCGTGTTTGAGTCGGTTATACGGAGTCACCTAGTGCAG | 4220 fluorescence intensity (a.u.)
35 | GGGGTGAGGTGAGGTTACCACGTCGGCGACGGTGAGGAAGCGGAGTCACCTAGTGCAG | 6110 fluorescence intensity (a.u.)
36 | CGCAGCCCGAGCCCGCCGTATTCCACGTCGACGCTGTCGTCGGAGTCACCTAGTGCAG | 5720 fluorescence intensity (a.u.)
37 | AAACGTAATCTAATAACAAAACAAATTACAGAACTGTAAACGGAGTCACCTAGTGCAG | 11100 fluorescence intensity (a.u.)
38 | AGTCTCTAACTAAACACCATATATCTCTATTAATTACTACCGGAGTCACCTAGTGCAG | 16000 fluorescence intensity (a.u.)
39 | GCAAACAAAATATACCTGCCAAGTCAACTTCACGGCCGGACGGAGTCACCTAGTGCAG | 4280 fluorescence intensity (a.u.)
40 | AGTATCTCTTTCACAAAAGCCTACGTCATCTTTAAATTAGCGGAGTCACCTAGTGCAG | 5060 fluorescence intensity (a.u.)
41 | CTCATGATGGCTTTATCAATATCAAGATTTGATGACTCAGCGGAGTCACCTAGTGCAG | 15400 fluorescence intensity (a.u.)
42 | TTCAGGATGAATGGTACGTAACATGATAGGACACTATTCACGGAGTCACCTAGTGCAG | 48700 fluorescence intensity (a.u.)
